# This is part of a sample that, as a whole, favours compounds with a hit. Of some 83,000 tested, about 20% had one in any assay.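 Step 1: grow cells in 96-well plates. Step 2: add test compound at a single concentration. Step 3: incubate 48 h. Step 4: record percent growth.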 A number with no mark means an inactive call. The source made the active and inactive calls. How the source made its calls: active means growth percent below 10; inactive means the rest.
# System: HL-60(TB) leukemia
# Assay: NCI-60 one-dose screen, 48 h (100 = growth as untreated, 0 = no growth, -100 = all killed)
# Conditions: 10 µM unless noted
row,SMILES,growth
1,CC1=C(C(=O)Nc2ccc(F)cc2)C(c2ccc(Cl)cc2)C2=C(CC(C)(C)CC2=O)N1 (stereo not given),104%
2,O=C(O)CCNC1CCCCC1,97.5%
3,C=C1C(=O)O[C@H]2[C@H]1CC/C(Cn1cc(CCC)nn1)=C\CC[C@@]1(C)O[C@@H]21,-13.9% (active)
4,CN1CCN(c2ccc(Nc3ncc(C(N)=O)c(NCCCNC(=O)C4CCC4)n3)cc2)CC1,-36.3% (active)
5,CN(C)c1ccc2oc(=O)c3ccccc3c2c1,143%
6,O=C(/C=C\c1ccc2c(c1)OCO2)/C=C/c1ccc2c(c1)OCO2,42.8%
7,CCCC1CCCCN1C(=O)OCC(C)C (stereo not given),107%
8,CCCCOc1ccc(/C=C2/SC(N3CCOCC3)=NC2=O)cc1OCC,101%
9,Cc1sc2ncnc(Sc3nc4ccccc4[nH]3)c2c1C,-54.7% (active)
10,FC(F)(F)c1[nH]ncc1-c1nc2c(N3CCCCC3)cc3[nH]ncc3c2c2c1CCCC2,-1.46% (active)
11,COc1ccc(N=N/N=c2\sc3cc(OC)ccc3n2C)cc1,102%
12,COCCOC(=O)COc1ccc(OC)cc1,90.7%
13,O=c1c2c3c(sc2n2c(CCl)nnc2n1Cc1ccccc1)CCCC3,-59.8% (active)
14,C1C[S+]2CC[S+]1CC2,111%
15,CS(=O)(=O)c1ccc(/C=C\C(=O)O)cc1,122%
16,CCn1cc(-c2cc(-c3ccc(Cl)cc3)nc(N)n2)c(-c2ccc(Br)cc2)n1,77.7%
17,CN=C(N)N/N=C(\C)c1ccc2c(c1)Cc1ccccc1-2,-50.3% (active)
18,O/N=C1\c2ccccc2-c2ccc(Br)cc21,109%
19,N#CCc1ccc([N+](=O)[O-])cc1,53.1%
20,NC(=O)N/N=C\c1ccc([N+](=O)[O-])o1,120%

row,SMILES,growth
1,Cc1onc2c(-c3ccccc3)n[nH]c(=O)c12,90.2%
2,C=C1C(=O)O[C@H]2[C@H]1CC/C(CNC(=O)/C=C/c1ccc(Br)cc1)=C\CC[C@@]1(C)O[C@@H]21,-15.8% (active)
3,CCN1C(=O)N(CC)C2C1NC(=S)N2/N=C/C=C/c1cccs1 (stereo not given),-41.3% (active)
4,CCOC(=O)CNC(=O)Sc1ccc(C(C)(C)C)cc1,64.4%
5,O=c1c2ccccc2c(=O)c2c1sc1c(=O)c3ccc(O)cc3c(=O)c12,-30.6% (active)
6,COc1cccc(CC(C)=C(c2ccc(OCCCN(C)C)cc2)c2ccc(OCCCN(C)C)cc2)c1,-68% (active)
7,C=C(C)[C@@H]1CC[C@]2(c3ncc(C)o3)CC[C@]3(C)[C@H](CC[C@@H]4[C@@](C)(CCC#N)[C@H](C(=C)C)CC[C@]43C)[C@@H]12,-27.9% [100 µM] (active)
8,Cc1ccc2c(c1)sc1nc(-c3c[nH]c4ccccc34)c(Nc3ccccc3)n12,97%
9,O=C1NCCc2c1noc2-c1ccccc1,102%
10,CCCC1OC(c2ccco2)OCC1CC (stereo not given),102%
11,CCCCNC(=O)Oc1ccc(/C(=C(\C)c2ccccc2)c2ccc(OCCN(CC)CC)cc2)cc1,21.3%
12,Cn1c(=O)c2c(nc(Br)n2CCC(=O)Nc2ccc(F)cc2)n(C)c1=O,91.8%
13,O=S(=O)(NCCCNc1cc(-c2cn(-c3ccccc3)nc2-c2cccc(O)c2)ccn1)c1cccc2ccccc12,17.1%
14,CNc1ccc(Br)c2c1C(=O)c1ccccc1C2=O,97.1%
15,CC(=O)OC[C@]12CC[C@@H]([C@@H](C)C(N)=O)[C@@H]1[C@H]1CC[C@@H]3[C@@]4(C)CC[C@H](OC(C)=O)C(C)(C)[C@@H]4CC[C@@]3(C)[C@]1(C)CC2,-23.1% [100 µM] (active)
16,CN(Cc1cnc2nc(N)nc(N)c2n1)c1ccc(C(=O)NC(CCC(=O)O)C(=O)O)cc1 (stereo not given),29.5%
17,O=C(Nc1nc(-c2ccccc2)cs1)c1cc(O)c(O)c(O)c1,12.6%
18,C=C1CC[C@@H]2[C@](C)(COC(C)=O)[C@H](OC(C)=O)CC[C@@]2(C)[C@@H]1CC(Nc1ccc(S(=O)(=O)Nc2nccs2)cc1)C1=CCOC1=O (stereo not given in full),-20.9% (active)
19,N=c1sc2ccccc2n1CC(=O)O,114%
20,Cc1cc(C)c(-c2c(N)cc(Br)cc2Br)c(N)c1,21.1%
